Rows were chosen to be rich in hits. Some 10% of all compounds tested hit in one or more screens of this group.
VP16 counter: counter-screen for ROR gamma inhibitors: Gal4-VP16 reporter; Drosophila S2 Gal4-VP16 UAS-luciferase, luminescence, 20 h; Potency, µM (titrated, usually from 53.6 µM), for inactives: top-dose activity, negative = inhibition, usual class: inhibitors; hit rate 3.5% among 310,000;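 further: Gal4-VP16 expression switched on by copper sulfate through the metallothionein promoter; on the % scale 0 is the no-effect control and ±100 the full control effect; nearly all actives have a fitted effect of over 50% in size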
RORgamma inh: inhibitors of mouse ROR gamma transcriptional activity; P51450; Drosophila S2 Gal4-RORgamma UAS-luciferase reporter, 20 h; Potency, µM (highest dose often 53.6 µM), inactives show at the highest dose activity change, negative = inhibition, actives largely listed as inhibitors; hit rate 5.4% among 310,000; further: on the % scale 0 is the no-effect control and ±100 the full control effect; nearly all actives have a fitted effect of over 60% in size
Target sequence (P51450 whole entry, looked up, the tested form may be a part): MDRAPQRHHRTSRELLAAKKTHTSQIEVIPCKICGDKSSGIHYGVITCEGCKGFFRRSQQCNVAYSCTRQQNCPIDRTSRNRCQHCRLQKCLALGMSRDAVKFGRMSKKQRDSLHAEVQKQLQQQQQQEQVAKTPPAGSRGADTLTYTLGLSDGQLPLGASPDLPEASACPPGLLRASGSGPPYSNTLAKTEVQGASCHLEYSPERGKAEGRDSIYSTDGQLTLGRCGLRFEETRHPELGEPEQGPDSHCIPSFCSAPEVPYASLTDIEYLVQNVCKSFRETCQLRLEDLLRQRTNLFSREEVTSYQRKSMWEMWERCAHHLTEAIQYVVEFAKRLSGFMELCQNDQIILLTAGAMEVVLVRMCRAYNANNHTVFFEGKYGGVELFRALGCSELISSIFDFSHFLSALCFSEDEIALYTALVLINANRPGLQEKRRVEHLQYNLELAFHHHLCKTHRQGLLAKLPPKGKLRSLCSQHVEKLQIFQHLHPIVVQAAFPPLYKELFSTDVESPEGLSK
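Stably transfected Drosophila Schneider cells are the test system, with ROR gamma fused to Gal4 and luciferase under UAS control; luminescence is read after 20 hr of 700 uM copper sulfate induction at ambient temperature.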
SW480 rerep: DNA re-replication induction in SW480 cells. AID 624297. Potency, µM (top dose mostly 46.1 µM), for inactives: top-dose re-replication activation, most hits filed as activators. hit rate 1.8% among 340,000. SW480 DNA re-replication, Hoechst DNA content imaging, 48 h; further: % of control where 0% means no effect; nearly all actives have a fitted effect of over 55% in size
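Cells (250 per well) received 23 nL compound or DMSO by pin tool and were kept 48 hr at 37 C, 5% CO2. Nuclei were then stained with Hoechst for 40 min and scanned for DNA content.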
KB-3-1 tox: KB-3-1 parental cell cytotoxicity | KB-3-1 viability, CellTiter-Glo ATP luminescence, 72 h | AID 1347075 | Potency, µM (titrated, usually from 46.1 µM), usual class: cytotoxic | hit rate 1.4% among 400,000; further: on the % scale 0 is the no-effect control and ±100 the full control effect; nearly all actives have a fitted effect of over 60% in size
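Luminescent ATP read-out (CellTiter-Glo) measures survival of drug-naive KB-3-1 cells after 72 h compound exposure at 37 °C. Titration series was screened from lowest to highest concentration, with DMSO vehicle plates as background controls.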
KB-V1 cytotox: kills drug-selected multidrug resistant KB-V1 cells. KB-V1 MDR cells viability, CellTiter-Glo, 72 h. Potency, µM (series often up to 46.1 µM), most hits filed as cytotoxic. hit rate 3.4% among 400,000; further: on the % scale 0 is the no-effect control and ±100 the full control effect; nearly all actives have a fitted effect of over 60% in size
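KB-V1 cells (P-gp-expressing MDR subline of KB-3-1) in phenol-red-free DMEM with 10% FBS were exposed to library compounds over a concentration series for 72 h at 37 degrees C. Viability read by CellTiter-Glo luminescence; concentration-effect curves fitted after normalization.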
MCF10A rerep: DNA re-replication induction in MCF 10a cells. MCF 10A DNA re-replication, Hoechst nuclear intensity, 48 h. Potency, µM (top dose mostly 46.1 µM), inactives show at the top dose activity, positive = re-replication, usual class: activators. hit rate 2.9% among 350,000. AID 624296; further: % of control where 0% means no effect; nearly all actives have a fitted effect of over 50% in size
The depositor's hits bear a star; i = inactive; u = inconclusive; x = no result given; [ ] = dose if it differs, or a comment. The call rests on the fitted dose curve; in most records, active means well fitted curve in the direction sought with a large enough effect; inconclusive means small, poorly fitted or top-dose-only effect, or another doubt; inactive means no such curve, though single readings can be large; an effect the other way counts as inactive or inconclusive. Potency means the concentration at half of the fitted maximal effect.

SMILES	VP16 counter	RORgamma inh	SW480 rerep	KB-3-1 tox	KB-V1 cytotox	MCF10A rerep
Cc1oc(-c2ccc(Cl)cc2)nc1CSCC(=O)NCCCN1CCOCC1	-0.2%	7.9%	3.1%	i	16.4µM*	u
O=C(Cc1ccc(S(=O)(=O)N2CCOCC2)s1)Nc1cc(C(F)(F)F)cc(C(F)(F)F)c1	x	x	u	u	i	20.6µM*
Cc1nc(/N=C(\N)NC(=O)N2c3ccccc3Sc3ccccc32)nc2ccccc12	-6.3%	9.7%	-1.7%	i	i	14.1%
Nc1cc(=O)[nH]c(SCCNS(=O)(=O)c2ccccc2)n1	4.8%	2.2%	-5.4%	i	i	4.1%
O=C(/C=C/c1ccncc1)c1ccc2c(c1)OCCO2	5.01µM*	3.98µM*	u	23.1µM*	u	u
O=C1C(C2=NC(c3ccccn3)C3C(=O)N(c4ccc(OC(F)(F)F)cc4)C(=O)C23)=C(O)c2ccccc21 (configuration not stated)	0.1%	4.2%	-7.7%	4.61µM*	i	u
O=C(NC(=S)NCc1ccco1)c1ccc(Br)cc1	15.8µM*	14.1µM*	-2.9%	i	i	7.3%
Cc1cc(C)c2c(n1)nn1c(NCCCN(C)C)cc(C)nc21	-1.4%	u	20.6µM*	i	i	u
C#CCOCCOCCOCCNc1nc(N2CCN(C(=O)CCCCCCCCCCNC(=O)[C@H](CCCCN)n3cc(C[C@@H](C)CC)nn3)CC2)nc(N2CCN(C(=O)CCCCCCCCCCNC(=O)[C@H](CCCCN)n3cc(C[C@@H](C)CC)nn3)CC2)n1	x	x	-7.6%[9.22 µM]	u	u	18.4µM*
COc1ccc(Cc2nc3ccc(C(=O)N4C[C@@H](C)O[C@@H](C)C4)cc3o2)cc1OC	u	u	1.1%	u	i	-3.2%
CC1=C([N+](=O)[O-])C(c2cccc(Br)c2)C2=C(N1)c1ccccc1C2=O (configuration not stated)	u	3.1%	0.651µM*	1.64µM*	u	u
Nc1cc(=O)[nH]c(SCCSc2ccccc2)n1	-3.3%	u	-11.9%	u	7.31µM*	-1.1%
Cc1ccccc1-n1c(C)nnc1SC(C)C(=O)NCc1ccco1 (configuration not stated)	x	x	x	u	i	x
Cc1cccnc1NC(=O)CCCNC(=O)c1ccc(Cl)cc1	x	x	-2.4%	i	i	u
CC(C)n1c(SCC(=O)Nc2nc3ccccc3s2)nc2c1c(=O)n(C)c(=O)n2C	x	x	u	i	i	u
COC(=O)[C@@]12C[C@@H](CC(=O)NCc3ccccc3)C(=O)N(Cc3ccccc3)C1=CCC(C)(C)C2	x	x	x	u	20.6µM*	x
O=C(Cc1ccc(Cl)cc1)NNC(=S)NC(=O)c1cccnc1	-9.5%	u	0.7%	i	i	-5.0%
FC(F)Oc1ccccc1NC(=S)NCc1ccco1	2.9%	15.1%	-7.0%	i	i	0.1%
Nc1ccccc1-c1ccc([N+](=O)[O-])cc1	x	x	u	u	i	23.1µM*
COc1ccc(Nc2ncc3c(n2)CC(c2ccccc2)CC3=O)cc1 (configuration not stated)	-10.5%	0.7%[10 µM]	11.0%	i	i	u
O=C1CC(N2CCN(C/C=C/c3ccccc3)CC2)C(=O)N1Cc1ccc(N2CCCC2=O)cc1 (configuration not stated)	-6.5%	22.1%	-0.7%	u	10.3µM*	7.7%
O=C(Nc1nnc(CSCc2ccccc2F)s1)c1cccc([N+](=O)[O-])c1	5.01µM*	4.47µM*	3.3%	i	i	5.5%
CCC(C)(C)c1ccc(OCCCC[n+]2ccccc2)c(C(C)(C)CC)c1	17.8µM*	u	u	9.2µM*	u	u
Cc1ccc(C(=O)C(C(=O)/C=C/c2ccccc2)=C2SCCCS2)cc1	14.1µM*	3.55µM*	u	8.2µM*	i	20.6µM*
CCOc1ccc(NC(=S)NC(=O)C2CCCC2)cc1	6.31µM*	1.12µM*	7.5%	i	i	5.1%

High-throughput results: PubChem, National Center for Advancing Translational Sciences (NCATS)
